Source: PubChem BioAssay AID1508636 (National Center for Advancing Translational Sciences (NCATS), 2021)
Records with an inconclusive call do not appear. A number with no mark means an inactive call. Active and inactive are the calls of the source. Calls come from the whole dose curve; as a rule, active = well fitted inhibition curve with a large enough effect; inconclusive = small, poorly fitted or top-dose-only effect; inactive = flat fitted curve, though single readings scatter. *1 amine or outer side, *2 acyl side, *3 side chain or, on linkers, in order; H or OH if unused. Where a SMILES comes first, the peptide text is derived from it. Bridges are numbered along the chain shown (N, C = ends). Roman numbers before positions name the chains, in order. [ ]: non-standard residue; d: D form. The star is where a group is joined. ξ: configuration not given here. Actinocin(9to1) = Cc1c2oc3c(C)ccc(C(=O)[*:1])c3nc-2c(C(=O)[*:2])c(N)c1=O; ξNMeV = CNC(C(=O)O)C(C)C; Cbz = O=C(OCc1ccccc1)*; Nva = CCC[CH](N)C(=O)O; ξV = CC(C)C(N)C(=O)O; Sar = CNCC(=O)O

Target: ATP-dependent translocase ABCB1 (Homo sapiens) (UniProt P08183)
Assay: qHTS for characterization and localization of zebrafish homologs of the human ABCB1 multidrug transporter: P-gp overexpressing MDR-19 cells
Conditions: MDR-19 cells overexpressing P-gp, CellTiter-Glo luminescence viability, 72 h; series mostly up to 46.1 µM; activity change, negative = inhibition: at the top concentration
Description: The zebrafish has emerged as a potential model to study the blood-brain barrier (BBB) given its similarities with mammalian systems. However, little information has been available with regard to homologous ATP-binding cassette transporters expressed at the zebrafish BBB. Two transporters that are highly expressed at the human BBB are P-glycoprotein (P-gp, encoded by the ABCB1 gene) and ABCG2 (encoded by the ABCG2 gene). In this study, we focus on characterization of P-gp homologs in the zebrafish, which has two genes that are homologous to human ABCB1 - abcb4 and abcb5. We generated stably-transfected cell lines to determine their substrate specificities. […] Zebrafish abcb4 also colocalized with claudin 5 expression in brain endothelial cells.
A high-throughput screen was performed as previously described on empty vector transfected cells, P-gp-overexpressing MDR-19 cells and cells transfected with full-length zebrafish abcb4 (ZF Abcb4) or abcb5 (ZF Abcb5). Briefly, cells were plated into 1536-well plates at a density of 500 cells/well in 5 uL media. P-gp substrate compounds (approximately 90) selected from our previous study were then added at varying concentrations using a 1536-head pin tool (Kalypsis, San Diego, CA) and plates were incubated at 37C in 5% CO2 for 72 h. CellTiter-Glo reagent (Promega) was dispensed into the wells, incubated for 5 min and luminescence was read on a ViewLux instrument (Perkin-Elmer).
Cytotoxic compounds were defined as those that yielded a curve class of -1.1, -1.2, -2.1, -2.2, -2.3, or -2.4, a maximum response of >50% and an AC50 of < 10 uM. All compounds from screening analysis were tested in Vector (empty vector control), MDR-19 (P-gp overexpressing), zebrafish abcb4 (ZF Abcb4) and abcb5 (ZF Abcb5) expression cell lines.
1. Tobie D Lee, Olivia W Lee, Kyle R Brimacombe, Lu Chen, Rajarshi Guha, Sabrina Lusvarghi, Bethilehem G Tebase, Carleen Klumpp-Thomas, Robert W Robey, Suresh V Ambudkar, Min Shen, Michael M Gottesman, Matthew D Hall. A High-Throughput Screen of a Library of Therapeutics Identifies Cytotoxic Substrates of P-glycoprotein. Mol Pharmacol. 2019, Nov;96(5):629-640.

ATP-dependent translocase ABCB1 (Homo sapiens), sequence (P08183 whole entry, looked up): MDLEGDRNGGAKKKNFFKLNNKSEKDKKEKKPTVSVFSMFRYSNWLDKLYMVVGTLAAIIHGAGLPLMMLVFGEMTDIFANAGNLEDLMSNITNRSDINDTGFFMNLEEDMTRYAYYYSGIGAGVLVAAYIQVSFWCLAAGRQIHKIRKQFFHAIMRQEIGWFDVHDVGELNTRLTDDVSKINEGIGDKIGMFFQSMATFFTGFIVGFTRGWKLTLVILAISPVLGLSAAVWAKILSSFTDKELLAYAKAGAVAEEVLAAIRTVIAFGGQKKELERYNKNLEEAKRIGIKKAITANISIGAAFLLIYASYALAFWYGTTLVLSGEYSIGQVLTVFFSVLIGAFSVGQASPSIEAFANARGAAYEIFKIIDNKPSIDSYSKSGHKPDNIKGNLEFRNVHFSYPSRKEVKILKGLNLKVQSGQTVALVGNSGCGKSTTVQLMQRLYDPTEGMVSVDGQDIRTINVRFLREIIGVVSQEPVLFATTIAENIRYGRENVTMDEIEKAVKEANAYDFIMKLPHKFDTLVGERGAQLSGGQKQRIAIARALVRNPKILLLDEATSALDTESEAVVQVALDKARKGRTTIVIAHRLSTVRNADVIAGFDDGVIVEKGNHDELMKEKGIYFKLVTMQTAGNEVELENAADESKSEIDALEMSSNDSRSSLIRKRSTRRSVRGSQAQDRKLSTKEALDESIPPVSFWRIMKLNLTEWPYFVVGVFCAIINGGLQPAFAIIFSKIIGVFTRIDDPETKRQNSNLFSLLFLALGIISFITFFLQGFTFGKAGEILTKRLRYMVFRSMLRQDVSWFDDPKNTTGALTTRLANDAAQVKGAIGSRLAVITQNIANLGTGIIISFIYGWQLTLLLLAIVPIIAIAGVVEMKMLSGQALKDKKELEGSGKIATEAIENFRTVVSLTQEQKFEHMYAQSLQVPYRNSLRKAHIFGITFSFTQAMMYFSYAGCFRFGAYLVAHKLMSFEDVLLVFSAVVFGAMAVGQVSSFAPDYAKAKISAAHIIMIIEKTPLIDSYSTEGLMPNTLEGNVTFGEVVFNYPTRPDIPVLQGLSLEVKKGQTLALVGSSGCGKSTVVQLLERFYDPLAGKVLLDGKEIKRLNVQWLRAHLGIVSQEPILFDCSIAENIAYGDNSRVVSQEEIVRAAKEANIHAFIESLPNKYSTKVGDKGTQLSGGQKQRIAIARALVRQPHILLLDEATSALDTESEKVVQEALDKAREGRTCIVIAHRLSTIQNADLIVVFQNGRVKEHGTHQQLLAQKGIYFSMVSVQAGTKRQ

| Structure (SMILES) | activity change, negative = inhibition | Potency |
| --- | --- | --- |
| CN(C)C/C=C/C(=O)Nc1cccc(C(=O)Nc2ccc(Nc3nccc(-c4cccnc4)n3)cc2)c1 | -8.41% |  |
| CCN(CCCO)CCCOc1ccc2c(Nc3cc(CC(=O)Nc4cccc(F)c4)[nH]n3)ncnc2c1 | -4.66% |  |
| CC(C)(C)c1cnc(CSc2cnc(NC(=O)C3CCNCC3)s2)o1 |  | 24.1 µM (active) |
| Cc1ccc(-c2ncn(-c3ccc(Nc4nccc(-c5cccc(N6CCOCC6)c5)n4)cc3)n2)cn1 |  | 3.72 µM (active) |
| COc1ccc(CC2C(=O)NC(C)C(=O)N(C)C3Cc4ccc(cc4)Oc4cc(ccc4OC4OC(CO)C(O)C(O)C4O)CC(C(=O)NC(C)C(=O)NC(C)C(=O)N2C)N(C)C3=O)cc1 (stereo not given) | -8.38% [at 15.2 µM] |  |
| COc1cc(C(=O)NC2CCN(C)CC2)ccc1Nc1ncc2c(n1)N(C1CCCC1)CC(F)(F)C(=O)N2C |  | 3.32 µM (active) |
| COc1cc2ncn(-c3cc(OCc4ccccc4C(F)(F)F)c(C(N)=O)s3)c2cc1OC |  | 5.4 µM (active) |
| CC(C)C[C@H](NC(=O)[C@@H](NC(=O)c1cccc(-c2ccccc2)n1)[C@@H](C)O)B(O)O |  | 0.372 µM (active) |
| C[C@@]12O[C@@H](C[C@]1(O)CO)n1c3ccccc3c3c4c(c5c6ccccc6n2c5c31)CNC4=O |  | 8.33 µM (active) |
| C[C@@H](Oc1cc(-n2cnc3ccc(CN4CCN(C)CC4)cc32)sc1C(N)=O)c1ccccc1C(F)(F)F |  | 0.469 µM (active) |
| CC[C@@H]1C(=O)N(C)c2cnc(Nc3ccc(C(=O)NC4CCC(N5CCN(CC6CC6)CC5)CC4)cc3OC)nc2N1C(C)C (stereo not given in full) |  | 2.35 µM (active) |
| Cc1ccc(C(=O)N(CCCN)C(c2nc3cc(Cl)ccc3c(=O)n2Cc2ccccc2)C(C)C)cc1 (stereo not given) |  | 14.8 µM (active) |
| CO[C@H]1/C=C/C=C/C=C/C[C@H](OC(=O)[C@@H](C)NC(=O)C2CCCCC2)[C@H](C)[C@@H](O)/C(C)=C/CCc2cc(O)cc(c2)NC(=O)C1 | -13.5% [at 15.2 µM] |  |
| C#CCN(Cc1cc2c(=O)n(C)c(CN3CCN(C)CC3)nc2cc1Cl)c1ccc(C(=O)NCc2cccnc2)cc1 | -24.7% |  |
| CCCCc1nc2cc(C=CC(=O)NO)ccc2n1CCN(CC)CC |  | 5.26 µM (active) |
| COc1cc(N2CCC(O)CC2)ccc1Nc1nc(Nc2ccccc2S(=O)(=O)C(C)C)c2[nH]cnc2n1 | -15.7% |  |
| CC(=O)C1(O)Cc2c(O)c3c(c(O)c2C(OC2CC(N)C(O)C(C)O2)C1)C(=O)c1c(O)cccc1C3=O (stereo not given) |  | 0.148 µM (active) |
| CC(C)C[C@H](NC(=O)[C@H](CCc1ccccc1)NC(=O)CN1CCOCC1)C(=O)N[C@@H](Cc1ccccc1)C(=O)N[C@@H](CC(C)C)C(=O)[C@@]1(C)CO1 |  | 0.743 µM (active) |
| CC1(C)CC[C@]2(C(=O)OC3OC(CO)C(O)C(O)C3O)CC[C@]3(C)C(=CCC4[C@@]5(C)CC[C@H](OC6OC(C(=O)O)C(O)C(O)C6O)C(CO)(CO)C5CC[C@]43C)[C@@H]2C1 (stereo not given in full) | 4.43% [at 15.2 µM] |  |
| Cc1c2oc3c(C)ccc(C(=O)N[C@@H]4C(=O)NC(C(C)C)C(=O)N5CCC[C@H]5C(=O)N(C)CC(=O)N(C)C(C(C)C)C(=O)O[C@@H]4C)c3nc-2c(C(=O)N[C@@H]2C(=O)NC(C(C)C)C(=O)N3CCC[C@H]3C(=O)N(C)CC(=O)N(C)C(C(C)C)C(=O)O[C@@H]2C)c(N)c1=O (stereo not given in full) (I: T[ξV]P[Sar][ξNMeV] / II: T[ξV]P[Sar][ξNMeV]; ester I:1-I:C, II:1-II:C; linker I:N-II:N via Actinocin(9to1)) |  | 0.469 µM (active) |

| Structure (SMILES) | activity change, negative = inhibition | Potency |
| --- | --- | --- |
| CCc1cccc(CC)c1NC(=O)N1Cc2[nH]nc(NC(=O)c3ccc(N4CCN(C)CC4)cc3)c2C1 | 3.47% |  |
| C[C@@H]1O[C@@H](O[C@H]2[C@@H](OC(=O)[C@]34CCC(C)(C)CC3C3=CCC5[C@@]6(C)C[C@H](O)[C@H](O[C@@H]7O[C@H](CO)[C@@H](O)[C@H](O)[C@H]7O[C@@H]7OC[C@@H](O)[C@H](O)[C@H]7O)[C@@](C)(C(=O)O)C6CC[C@@]5(C)[C@]3(C)CC4)OC[C@H](O)[C@@H]2O)[C@H](O)[C@H](O)[C@H]1O[C@@H]1OC[C@@H](O)[C@H](O)[C@H]1O (stereo not given in full) | -1.44% [at 8.96 µM] |  |
| NC(=O)Nc1cc(-c2cccc(F)c2)sc1C(=O)N[C@H]1CCCNC1 |  | 8.33 µM (active) |
| O=C(NC1CCNCC1)c1[nH]ncc1NC(=O)c1c(Cl)cccc1Cl | -24% |  |
| CC1(C)CC(NC(=O)C(=O)Nc2ccc(Br)cc2)CC(C)(C)N1 | -6.87% |  |
| CC(NCc1ccc2c(c1)nc(NC(=O)c1ccc(-c3cn[nH]c3)s1)n2CC(C)(C)O)C(C)(C)C (stereo not given) |  | 2.96 µM (active) |
| CCN1CCN(Cc2ccc(NC(=O)Nc3ccc(Oc4cc(NC)ncn4)cc3)cc2C(F)(F)F)CC1 | 4.09% |  |
| C=CCn1c(=O)c2cnc(Nc3ccc(N4CCN(C)CC4)cc3)nc2n1-c1cccc(C(C)(C)O)n1 |  | 4.69 µM (active) |
| CC(=O)O[C@@H]1C[C@H](O)[C@@]23CO[C@@H](O)C1(C)[C@@H]2C[C@@H](O)[C@]1(C)[C@@H]3C(=O)[C@H](OC(C)=O)[C@@]2(C)[C@H](c3ccoc3)C[C@H]3O[C@]321 |  | 3.72 µM (active) |
| Cc1[nH]c2ccccc2c1CCNCc1ccc(/C=C/C(=O)NO)cc1 |  | 1.32 µM (active) |
| CCn1c(-c2nonc2N)nc2c(C#CC(C)(C)O)ncc(OC[C@H]3CCCNC3)c21 | -13.1% |  |
| CN(C)C1CCN(C(=O)c2ccc(NC(=O)Nc3nc(N4CCOCC4)nc(N4CCOCC4)n3)cc2)CC1 | 2.28% |  |
| CN(c1ncccc1CNc1nc(Nc2ccc3c(c2)CC(=O)N3)ncc1C(F)(F)F)S(C)(=O)=O |  | 18.7 µM (active) |
| CC(C)C[C@@H](C=O)NC(=O)[C@H](CC(C)C)NC(=O)[C@H](CC(C)C)NC(=O)OCc1ccccc1 (Cbz-Leu-Leu-Leu-aldehyde) |  | 3.72 µM (active) |
| COC(C(=O)N1Cc2[nH]nc(NC(=O)c3ccc(N4CCN(C)CC4)cc3)c2C1)c1ccccc1 (stereo not given) | -7.32% |  |
| CN(C)c1ccc(C(=C2C=CC(=[N+](C)C)C=C2)c2ccc(N(C)C)cc2)cc1 |  | 4.69 µM (active) |
| CCS(=O)(=O)c1cccc(-c2cc(C(=O)NC3CCN(C)CC3)c(C)c3[nH]c4ncc(C)cc4c23)c1 | -8.71% |  |
| CCCC(C=O)NC(=O)C(CC(C)C)NC(=O)C(CC(C)C)NC(=O)OCc1ccccc1 (stereo not drawn) (Cbz-Leu-Leu-[Nva]-aldehyde; configuration not given here) |  | 4.18 µM (active) |
| CC(C)CC(=O)Nc1n[nH]c2c1CN(C(=O)C1CCN(C)CC1)C2(C)C | -14.7% |  |
| Cc1cc(Nc2cc(NC(=O)c3c(Cl)cccc3Cl)ccn2)nc(N)n1 |  | 13.2 µM (active) |
